Results as given in the supplement of paper PMC3334620.
The full ranking holds about 33,000 sequences; the median of “E-score (-0.5 to 0.5)” is about -0.017, and the highest 2% start at about 0.3. This excerpt belongs to a sample that is enriched for the highest values.

The sequences below were run against T1, Sut1 (UniProt P53032) (assay: PBM E-score (8-mer binding enrichment) (E-score (-0.5 to 0.5)); higher = stronger / more preferred TF binding). Conditions: protein concentration: 200 nM; construct: GST-full length.
T1 sequence: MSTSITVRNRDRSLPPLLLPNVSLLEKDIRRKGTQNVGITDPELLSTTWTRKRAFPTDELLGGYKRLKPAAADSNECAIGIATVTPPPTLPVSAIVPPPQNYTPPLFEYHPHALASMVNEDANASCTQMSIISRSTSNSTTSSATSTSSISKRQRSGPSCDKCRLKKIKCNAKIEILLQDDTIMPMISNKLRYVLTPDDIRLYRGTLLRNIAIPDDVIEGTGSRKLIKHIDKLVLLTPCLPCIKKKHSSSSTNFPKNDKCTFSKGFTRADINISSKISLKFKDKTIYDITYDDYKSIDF
How it was run: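 PURExpress in vitro transcription/translation supplied GST-tagged yeast transcription factors, either full-length or DNA-binding domain. Applied at about 100-200 nM to universal all-10-mer Agilent arrays double-stranded by primer extension, the bound protein was detected with fluorescent anti-GST. E-scores, modified Wilcoxon-Mann-Whitney statistics, were given by the Universal PBM Analysis Suite to ungapped eight-base words pooled with their reverse complements after masliner normalisation.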

Sequence | PBM E-score
TAGCCGGA | 0.282
GTATATAC | 0.316
TGTCGGAA | 0.218
ACTCCCTG | -0.173
ACCTGAGA | -0.0623
CCTCGGAC | 0.412
AAATTATA | 0.351
TAGTCGCA | -0.0489
CATGAGAA | 0.0161
GTGCGGAA | 0.0942
CAAAGTTG | -0.0132
CATATATG | 0.0281
ACGGACTA | 0.431
ATGAACCC | 0.00896
CTCCGCTC | 0.295
CCAGGGTC | -0.265
AAGAAAAA | 0.319
CTAACTAC | 0.00799
CGGAGCAC | 0.175
ATTCGGAC | 0.455
GATACAAA | 0.112
ATCGGAAT | 0.352
ATGTGCGA | -0.0365
GTCGGAAC | 0.134
CGAGTTAC | 0.0146
ATGTTATG | 0.211

Sequence | PBM E-score
TCAGGAGA | 0.0262
AACAAATG | 0.159
ACGGAAAG | 0.25
ATGAGCTA | 0.0367
CTGACCTC | -0.121
AAACCCCC | -0.346
ATTTCCGA | 0.231
GTTTCCAA | 0.0451
AGGACTGA | -0.109
ACCAACAG | -0.297
AGATCATA | 0.155
ACCCTATC | 0.0201
ACTCCCAT | -0.0456
AAATAATA | 0.311
ATCGGACA | 0.257
ATCTCCAA | 0.158
ATTTTGTG | 0.239
CTCAGCGA | -0.204
AAGCGCAC | 0.00639
CCCCATAA | -0.104
CCGGAACG | 0.202
TACACGGA | 0.335
CTCTATAA | 0.186
TCTCAGAA | -0.12
GCTCCCAC | -0.109
GAAATTAA | 0.333

Sequence | PBM E-score
AAGTGAGC | -0.0565
ACCAACCC | -0.212
AACGGAGG | -0.0314
GCATCGGA | 0.348
ACACCGGC | 0.0168
CATATTAA | 0.183
ACTGTGTA | 0.0481
ATTGCTGA | -0.0342
AACTTTAA | 0.325
ATAGTCCA | 0.0136
ATAAATAA | 0.321
ATCCCAGC | -0.107
GAACCAGA | -0.185
AGGATGCG | -0.116
CACTAAGG | -0.146
ATAGTCCG | 0.473
AACCGAGA | 0.195
TCACCGGA | 0.397
CGGGCCCG | 0.316
ACTCGGCT | -0.079
CTTATTTA | 0.101
TGTGTAAA | 0.194
AGTCCGCG | 0.435
ATTGTCCA | -0.0211
ATTGAAAC | 0.184
ACGCGGCC | -0.273

Sequence | PBM E-score
ATTCGGAG | 0.432
CGGAGCCA | 0.294
ATTGAATC | 0.00919
AATCTGTC | 0.133
TGGCGACA | -0.207
GATGTATA | 0.0593
ACGGAGTC | 0.46
TCCGGACA | 0.415
GTCCGCTA | 0.258
ATTCGGCC | -0.0211
ACATATAT | 0.266
AGCATATA | 0.102
ACAGGACC | -0.108
ATAAACTC | 0.315
CCTAACCA | 0.0768
TTCGGAAA | 0.252
CTAACTAA | 0.142
CGTTCGTA | 0.15
ACCGAAGA | 0.222
GTCTCCGA | 0.338
ATTTTCGA | 0.0872
ATAATTTG | 0.249
GTTTCAAA | 0.212
ATCAATTG | 0.197
GTCCGGAA | 0.402
CGACTCCA | -0.132

Sequence | PBM E-score
AAATTAAA | 0.333
AAGCTCCT | -0.112
ATAACTCG | 0.149
AGAGTCCT | -0.114
GCCGATAA | 0.00363
ATACTCCA | -0.0121
GTATCGGA | 0.281
CTTTTATC | 0.26
AAAAATTA | 0.228
TGGGAGAA | -0.07
ATGCCCCC | -0.387
CCGCGGAA | 0.253
CACTATAA | -0.0412
ATTTTACC | 0.352
CCGTTGGA | 0.0326
CCCTAACA | 0.071
TCCTCCGA | 0.0213
CCCATATC | -0.043
AATCCGCT | -0.0383
CCCTCAAA | -0.0431
ATGCCGGG | -0.0609
GGACAGTA | 0.184
GGACTTGA | 0.339
ACGAGTGA | -0.115
CAACCGGC | -0.0694
ACTGCTTA | 0.0551

Sequence | PBM E-score
AATGATAG | 0.251
AACTAACA | 0.0858
ACTCCGTC | 0.48
ATTTCTTA | 0.0841
CTATATAG | 0.0328
TAGCATCA | -0.0462
CATCTGCG | -0.0835
TAATCGCA | -0.0128
GACGCCGC | -0.221
CAGGTGAC | -0.157
AGACTTAC | -0.0551
AAGGTCTC | -0.0653
GAACCCTC | -0.17
ATATTATG | 0.362
GACTCGGA | 0.33
CTCCCGGA | 0.232
CAGAAGAC | -0.17
GAGCTACA | -0.127
TAACCGCA | 0.0567
CCATTCGG | 0.00649
CCCGGGCA | -0.229
ACGGAAAA | 0.243
ACCACCGT | -0.0843
GTACGGAC | 0.297
ATTAAAGA | 0.311
CACACTCC | 0.158

Sequence | PBM E-score
GACCCCGA | 0.0897
GAGGATCA | -0.09
TGTTATAA | 0.299
ATAAACTG | 0.047
TATCCGGA | 0.39
ATCCGTGA | -0.119
CATCCGGA | 0.292
GGAGTATA | 0.311
AGCTCCGC | 0.331
ACTCCGAT | 0.491
ATTTTAGG | 0.113
AGAGAGTA | -0.0447
AAAGCCCG | 0.208
CGCCGGAA | 0.132
ATACTGGG | -0.138
TCACCGCA | -0.0955
CAGCAAAG | -0.0349
AAGAAATG | 0.144
CTTGTATA | 0.166
ACCCGCCT | -0.184
